# Measurements: PubChem BioAssay (Tox21)
# Values joined by “and” are separate entries in the source; they are usually repeats but may differ in a detail not shown here. Equal entries are not always repeated. Some compounds were tested as several samples or in several runs, with calls that do not always agree. Active and inactive are the calls of the source. The call rests on the fitted dose curve.
# Test: qHTS assay to identify small molecule agonists of the estrogen related receptor (ERR) signaling pathway from Tox21 library (AID 1224849); further: nearly all actives have a fitted effect of over 15% in size
# Details: ERR reporter cell line, ONE-Glo luciferase, 18 h; at 42.5 µM (top of the series)
# From the text: National Center for Advancing Translational Sciences [NCATS]
# NIH Chemical Genomics Center [NCGC]
# U.S. Environmental Protection Agency [EPA]
# National Institutes of Environmental Health Sciences [NIEHS]
# National Toxicology Program [NTP]
# Estrogen related receptors (ERRs), the first orphan nuclear receptors discovered, play an important role in the control of cellular energy metabolism. ERRs are required for high-energy production in response to the environmental challenges. ERR-alpha was also identified as an adverse marker for breast cancer progression; ERR-alpha-positive tumors have a poor prognosis. To screen and to identify environmental compounds that perturb the ERR signaling pathways could provide valuable information for potential therapeutic or preventive measures in the treatment of metabolic disease. For identifying ERR agonists, ERR cell line (provided by NTP) has been used to screen Tox21 10K library.
# The ERR cells were dispensed at 2,000 cells/5 ul/well in 1536-well white plates using a Multidrop dispenser. After the assay plates were incubated at a 37 C/5% CO2 incubator for 6 hours, 23 nL of compounds dissolved in DMSO, positive and negative controls or DMSO only was transferred to the assay plate by a pin tool. The plates were incubated at 37 C for 18 hours. 4 ul/well of One-Glo reagent was added into the assay plates using a Flying Reagent Dispenser. After 30-minute incubation at room temperature, the luminescence intensity in the plates was measured using a ViewLux plate reader.
# On the % scale 0 is the no-effect control and ±100 the full control effect.
row,SMILES,"activity change, positive = activation"
1,CC1OC(C)OC(C)O1 (stereo not given),4.56% (inactive)
2,Nc1ccccc1C(=O)O,5.44% (inactive)
3,OC(O)C(Cl)(Cl)Cl,0.553% (inactive)
4,CC(C)(C)OOC(C)(C)C,6.85% (inactive)
5,O=C(NC(=O)c1c(F)cccc1F)Nc1cc(Cl)c(OC(F)(F)C(F)C(F)(F)F)cc1Cl (stereo not given),-26% (inactive)
6,COCCl,1.1% (inactive)

# Same assay, conditions: ERR reporter cell line, ONE-Glo luciferase, 18 h; at 92.4 µM (top of the series)
row,SMILES,"activity change, positive = activation"
1,CCC[CH2][Sn]([Cl])([Cl])[Cl],3.29% (inactive) and -6.08% (inactive)
2,CC(C)(C)C(O)(CCc1ccc(Cl)cc1)Cn1cncn1 (stereo not given),-48.6% (inactive) and -40.4% (inactive)
3,CC1OC(C)OC(C)O1 (stereo not given),4.37% (inactive)
4,Nc1ccccc1C(=O)O,6.82% (inactive)
5,C=CC(N)=O,7.14% (inactive)
6,BrCCBr,3.43% (inactive) and 4.88% (inactive)
7,OC(O)C(Cl)(Cl)Cl,-4.47% (inactive)
8,ClCCBr,3.01% (inactive) and -0.293% (inactive)
9,CC(C)(C)OOC(C)(C)C,-1.09% (inactive)
10,COc1ccc2c3c1O[C@H]1[C@@H](O)C=C[C@H]4[C@@H](C2)N(C)CC[C@@]341,-50.6% (inactive) and -3.7% (inactive)
11,CCCCOC(=O)c1ccccc1C(=O)OCCCC,-4.86% (inactive) and -5.73% (inactive)
12,CC(C)C1(C)N=C(c2nc3ccccc3cc2C(=O)O)NC1=O (stereo not given),3.26% (inactive) and 5.33% (inactive)
13,COC(=O)c1ccccc1N,4.73% (inactive) and 5.15% (inactive)
14,CCc1cccc(C)c1N(C(=O)CCl)C(C)COC (stereo not given),-45.5% (inactive) and -42% (inactive)
15,Cc1cccc([N+](=O)[O-])c1,5.45% (inactive) and 0.517% (inactive)
16,COC(=O)NS(=O)(=O)c1ccc(N)cc1,6.12% (inactive) and 0.416% (inactive)
17,COC(=O)c1ccccc1C(=O)OC,-0.694% (inactive) and 10.9% (active)

row,SMILES,"activity change, positive = activation"
1,CON(C)C(=O)Nc1ccc(Cl)c(Cl)c1,-4.36% (inactive) and -0.559% (inactive)
2,CC(C)N1C(=O)c2ccccc2NS1(=O)=O,-10.6% (inactive) and -6.56% (inactive)
3,CNC(=O)Oc1ccccc1OC(C)C,0.314% (inactive)
4,O=c1[nH]c(=O)[nH]c(=O)[nH]1,1.86% (inactive) and -0.392% (inactive)
5,O=c1ccc(=O)[nH][nH]1,3.51% (inactive) and 9.01% (inactive)
6,O=C(NC(=O)c1c(F)cccc1F)Nc1cc(Cl)c(OC(F)(F)C(F)C(F)(F)F)cc1Cl (stereo not given),-26.5% (inactive)
7,COCCl,-18.8% (inactive)
8,CC(C)OC(=O)Nc1cccc(Cl)c1,3.6% (inactive)
9,CC(=O)C=C(C)C,0.13% (inactive) and 3.17% (inactive)
10,CC(C)NC(=O)N1CC(=O)N(c2cc(Cl)cc(Cl)c2)C1=O,-27.3% (inactive) and -5.72% (inactive)
11,Cn1cc(-c2ccccc2)c(=O)c(-c2cccc(C(F)(F)F)c2)c1,-9.79% (inactive) and -18.6% (inactive)
12,CCC(C)(CC)c1cc(NC(=O)c2c(OC)cccc2OC)on1,-45.6% (inactive) and -38.5% (inactive)
13,CC(C#N)CCC#N (stereo not given),5.4% (inactive) and 2.56% (inactive)
14,Clc1cccc(Cl)c1Cl,0.683% (inactive)
15,CN=C=S,0.382% (inactive) and 8.43% (inactive)
16,CN(N=O)c1ccccc1,0% (inactive) and 7.25% (inactive)
17,O=[N+]([O-])c1ccccc1,8.72% (inactive) and 8.25% (inactive)
